This note sets out measurements from PubChem BioAssay (Tox21).

Several values for one entry are separate records, joined by “and”; a condition that tells them apart may be missing. Identical values can stand only once. Results filed as inconclusive are left out. Entries that show only a call come without a potency. Some compounds were tested as several samples or in several runs, with calls that do not always agree. Activity calls are given as the source filed them. Calls follow the shape of the dose curve; as a rule, active = well fitted cell-killing curve with a large enough effect in the repeat runs; inconclusive = weak or mixed curves, or effect the other way; inactive = flat fitted curve, though single readings scatter.
Potency is read from the fitted curve at half-maximal effect.

This experiment is described as follows: qHTS RealTime-Glo MT Cell Viability Assay in HEK293 cells - 8 hour (AID 1224887). Also: nearly all actives have a fitted effect of over 50% in size. As to activity change, negative = cytotoxicity: top concentration of the series differs between compounds. The note with it: RealTime-Glo luminescence; series mostly up to 76.8 µM; activity change, negative = cytotoxicity: at the top concentration. The text has this:
U.S. Tox21 Program National Center for Advancing Translational Sciences [NCATS] NIH Chemical Genomics Center [NCGC] U.S. Environmental Protection Agency [EPA] National Institutes of Environmental Health Sciences [NIEHS] National Toxicology Program [NTP] U.S. Food and Drug Administration [FDA] Tox21 Assay Overview: Measure of cell viability is critical in the cell-base assay. Analysis of cell viability is necessary for the characterization of cell responses to cytotoxic drugs and environmental stress. A RealTime-Glo MT Cell Viability Assay to monitor cell viability in real time of continues cell culture during 40 hours of compound treatment was used to screen Tox21 10K library compounds in Hek293 cells. The RealTime-Glo MT Cell Viability Assay is a nonlytic, homogeneous, bioluminescent method to measure cell viability in real time using a simple, plate-based method. The assay involves adding NanoLuc luciferase and a cell-permeant prosubstrate to cells in culture. Viable cells reduce the proprietary prosubstrate to generate a substrate for NanoLuc luciferase. This substrate diffuses from cells into the surrounding culture medium, where it is rapidly used by the NanoLuc Enzyme to produce a luminescent signal. The signal correlates with the number of viable cells, making the assay well suited for cytotoxicity studies.
Tox21 Assay Protocol Summary: The mixture of Hek293 cell suspension and reagents were dispensed at 600cells/6 ul/well in 1536-well tissue culture treated black solid bottom plates using a Multidrop dispenser. After the assay plates were incubated at a 37 C/5% CO2 incubator for 5 hours, 23 nL of compounds dissolved in DMSO, positive and negative controls was transferred to the assay plate by a pintool work station. The plates were incubated at 37 C for 40 hours. The luminescence intensity were measured at 0h, 8h, 16h, 24h, 32h and 40h time points using ViewLux plate reader during compound treatment.
In general terms: Quantitative high-throughput screening tests each substance at several concentrations.
For the molecule `CC(=O)CC(c1ccccc1)c1c(O)c2ccccc2oc1=O` (stereo not given), the Potency result is “inactive”.
Consider `C=C(C)C(=O)OCC(C)O` (stereo not given), for which the Potency result is “inactive”.
Same read-out and setting: for `C=CCc1ccc(O)c(OC)c1` the value was “inactive”.
Consider `CCCCCCCC(=O)OCC(COC(=O)CCCCCCC)OC(=O)CCCCCCC`, for which the Potency result was “inactive”.
In the case of `Cc1cn([C@H]2C=C[C@@H](CO)O2)c(=O)[nH]c1=O`, the Potency entry was “inactive”.
For the molecule `CCCCNC(=O)NS(=O)(=O)c1ccc(C)cc1`, the Potency entry was “inactive”.
Still for that read-out and setting: for `CN(C)CCOC(C)(c1ccccc1)c1ccccn1` (stereo not given) the value was “inactive”; for `O=C1NC(=O)C(c2ccccc2)(c2ccccc2)N1`, “inactive”.
`Cc1c(C(=O)O)c(O)cc2c1C(=O)c1c(O)c([C@@H]3O[C@H](CO)[C@@H](O)[C@H](O)[C@H]3O)c(O)c(O)c1C2=O`: the Potency entry is “inactive”.
Regarding `CCCCCCc1ccc(O)cc1O`, the Potency was 15.5 µM (active) and 9.77 µM (active).
On to `Oc1ccccc1`, for which the Potency result was “inactive”.
As for `CCCCCCCCCCCCCCCC[N+](C)(C)Cc1ccccc1`, the Potency is 50.5 µM (active) and 49.8 µM (active) and inactive.
Still for that read-out and setting: for `Nc1c(N=Nc2ccc(-c3ccc(N=Nc4cc(S(=O)(=O)O)c5ccccc5c4N)cc3)cc2)cc(S(=O)(=O)O)c2ccccc12` the value was 24.5 µM (active).
Turning to `NS(=O)(=O)O`, the Potency entry is “inactive”.
Same read-out and setting: for `CCN(CC)C(=O)c1cccc(C)c1` the value was “inactive”; for `O=C(O)CC(O)C(=O)O` (stereo not given), “inactive”.
As to `O=C(Nc1ncc([N+](=O)[O-])s1)c1cccs1`, the “activity change, negative = cytotoxicity” value is -6.17% [at 35.3 µM] (inactive).
In the case of `CN(C)C(=O)Nc1ccc(Cl)c(Cl)c1`, the Potency entry was “inactive”.
Still for that read-out and setting: for `Cc1cccc(C)c1` the value was “inactive”; for `O=C1OC2(c3ccccc31)c1cc(Br)c(O)c(Br)c1Oc1c2cc(Br)c(O)c1Br`, “inactive”.
On to `O=CC(=O)c1ccccc1`, for which the “activity change, negative = cytotoxicity” value is -5.23% (inactive).
As to `CCCc1cc(=O)[nH]c(=S)[nH]1`, the Potency result is “inactive”.
On to `NC(=O)n1c(O)c(C(=O)c2cccs2)c2cc(Cl)ccc21`, for which the “activity change, negative = cytotoxicity” value was 4.74% [at 35.3 µM] (inactive).
As for `CS(=O)(=O)OCCCCOS(C)(=O)=O`, the Potency result is “inactive”.
For `O=C1NS(=O)(=O)c2ccccc21`, the Potency entry is “inactive”.
As for `Cc1ncc([N+](=O)[O-])n1C`, the Potency result is “inactive”.
For the molecule `Nc1ccc([N+](=O)[O-])cc1O`, the “activity change, negative = cytotoxicity” value was -5.84% (inactive).
Turning to `CCCC[P+](CCCC)(CCCC)CCCC`, the Potency result was “inactive”.
Take `CC12CCC(CC1)C(C)(C)O2`: the Potency entry is “inactive”.
As to `Nc1ccc(S(N)(=O)=O)cc1`, the Potency entry is “inactive”.
Still for that read-out and setting: for `Cc1ncc([N+](=O)[O-])n1CCO` the value was “inactive”; for `Cc1cc(=O)oc2cc(O)ccc12`, “inactive”.
On the same count and under the same terms, for `CCCCCCCCCCCC[N+](C)(C)Cc1ccccc1` the value was 53.9 µM (active) and 59.7 µM (active); for `CN1[C@@H]2CC(OC(=O)[C@H](CO)c3ccccc3)C[C@H]1[C@@H]1O[C@@H]12` (stereo not given in full), “inactive”; for `O=C1c2c(O)cccc2Cc2cccc(O)c21`, “inactive”.
For the molecule `CCc1nc(N)nc(N)c1-c1ccc(Cl)cc1`, the “activity change, negative = cytotoxicity” value was -16.7% [at 35.3 µM] (inactive).
In the case of `OC[C@H]1O[C@H](O[C@]2(CCl)O[C@H](CCl)[C@@H](O)[C@@H]2O)[C@H](O)[C@@H](O)[C@H]1Cl`, the Potency result is “inactive”.
For the molecule `Nc1ccc(O)c([N+](=O)[O-])c1`, the “activity change, negative = cytotoxicity” value was -1.08% (inactive).
For `C/C=C/C=C/C(=O)O`, the Potency result was “inactive”.
The same measure, in the same setting: for `CC(O)(P(=O)(O)O)P(=O)(O)O` the value was “inactive”.
